From PubChem BioAssay AID504339 (National Center for Advancing Translational Sciences (NCATS), 2011)
About 17,000 (4.4%) of roughly 390,000 compounds were called active. Another 8% or so got no clear call; they are omitted. Calls come from the whole dose curve; as a rule, active = well fitted inhibition curve with a large enough effect; inconclusive = small, poorly fitted or top-dose-only effect; inactive = no such curve, though single readings can be large or run the other way. Shown is part of a subset that was picked to be rich in actives.

biological target: Lysine-specific demethylase 4A (Homo sapiens) (UniProt O75164); test: qHTS Assay for Inhibitors of JMJD2A-Tudor Domain; settings: AlphaScreen JMJD2A-Tudor / H3K4me3 peptide binding; series mostly up to 114 µM; note: nearly all actives have a fitted effect of over 50% in size
Text: JMJD2A is a jumonji-domain-containing lysine demethylase that uses Fe(II) together with 2-OG to effect oxidative demethylation of histones. Methylation is one of many […] modification that affect epigenetic transcription. […] It is proposed that the functions of JmjD2A binding to the histones, is to maintain marks after they are installed and to spread the modifications by […], establishing a self-propagating cycle for rapid methylation over a large area of chromatin. […] Thus, small molecule targeting of the JMJD2A-tudor domain interaction with its target methylhistone mark is expected to enable sophisticated experiments probing the fine regulatory pathways leading to selective demethylation of a given methyllysine locus based on the methylation state of adjacent histone marks. A quantitative high throughput AlphaScreen has been developed to identify small molecule inhibitors based on a protocol published by NCGC and SGC [4].
Although AlphaScreen has significant advantages with its utility in a variety of epigenetic target assays, the primary screening data provided in this deposition should be used with caution due to the prevalence of screening artifacts. The top compound concentration tested was high (>100uM) in this assay, which increases number of actives and potential artifacts. An AlphaScreen counterscreen is highly recommended to be run against any putative actives to eliminate non-specific artifacts. Alternatively, one can use other AlphaScreen assays in PubChem to filter out promiscuous hits.
[1] Lee, J. et al. Distinct binding modes specify the recognition of methylated histone H3K4 and H4K20 by JMJD2A-tudor. Nat Struct Mol Biol. 15(1); 109-11. 2008. PMID: 18084306
[2] Yasgar, et al. Compound Management for Quantitative High-Throughput Screening. JALA. 2008 Apr;13(2):79-89. PMID: 18496600
[3] Inglese, et al. Quantitative high-throughput screening: a titration-based approach that efficiently identifies biological activities in large chemical libraries. Proc Natl Acad Sci. 1;103(31):11473-8. 2006. PMID: 16864780
[4] Quinn et al. A homogeneous method for investigation of methyl-dependent protein-protein interactions in epigenetics. Nucleic Acids Res., 38(2):e11. 2010. PMID: […]
[5] Baell,Holloway. New substructure filters for removal of pan assay interference compounds (PAINS) from screening libraries and for their exclusion in bioassays. J Med Chem. 53(7):2719-40. 2010. PMID: 20131845
NIH Molecular Libraries Probe Production Network [MLPCN]
NIH Chemical Genomics Center [NCGC]
Structural Genomics Consortium (SGC)
To each well of a 1,536w plate, 2ul of JMJD2A-Tudor (final 100nM) and 1ul biotinylated histone peptide methylated at Lys4 [b-H3(1-18)K4me3] (final 50nM) were added in 1x PBS buffer, pH 7.4, containing 0.01% Tween-20, using a nanoliter dispenser. Formation of a protein-peptide complex proceeded at room temperature for 30 min. A Kalypsys pin-tool transferred 23nl of library compound solution in DMSO to each well. Following a 30 min incubation of the protein-peptide complex with compounds at room temperature, a mixture of 40 µg/mL each streptavidin-coated donor and nickel chelate acceptor AlphaScreen beads (final 10 µg/mL) was added in a 1ul dispense for a final volume of 4ul, followed by a brief centrifugation (1000 rpm, 1 min). Plates were incubated protected from the light for 20 min at room temperature. Microplates were then read on an EnVision multilabel plate reader using the 1,536 plate HTS AlphaScreen aperture (excitation time 80 ms, measurement time 240 ms).
Potency is the fitted concentration of half-maximal effect.

Lysine-specific demethylase 4A (Homo sapiens), sequence (O75164 whole entry, looked up, the tested form may be a part): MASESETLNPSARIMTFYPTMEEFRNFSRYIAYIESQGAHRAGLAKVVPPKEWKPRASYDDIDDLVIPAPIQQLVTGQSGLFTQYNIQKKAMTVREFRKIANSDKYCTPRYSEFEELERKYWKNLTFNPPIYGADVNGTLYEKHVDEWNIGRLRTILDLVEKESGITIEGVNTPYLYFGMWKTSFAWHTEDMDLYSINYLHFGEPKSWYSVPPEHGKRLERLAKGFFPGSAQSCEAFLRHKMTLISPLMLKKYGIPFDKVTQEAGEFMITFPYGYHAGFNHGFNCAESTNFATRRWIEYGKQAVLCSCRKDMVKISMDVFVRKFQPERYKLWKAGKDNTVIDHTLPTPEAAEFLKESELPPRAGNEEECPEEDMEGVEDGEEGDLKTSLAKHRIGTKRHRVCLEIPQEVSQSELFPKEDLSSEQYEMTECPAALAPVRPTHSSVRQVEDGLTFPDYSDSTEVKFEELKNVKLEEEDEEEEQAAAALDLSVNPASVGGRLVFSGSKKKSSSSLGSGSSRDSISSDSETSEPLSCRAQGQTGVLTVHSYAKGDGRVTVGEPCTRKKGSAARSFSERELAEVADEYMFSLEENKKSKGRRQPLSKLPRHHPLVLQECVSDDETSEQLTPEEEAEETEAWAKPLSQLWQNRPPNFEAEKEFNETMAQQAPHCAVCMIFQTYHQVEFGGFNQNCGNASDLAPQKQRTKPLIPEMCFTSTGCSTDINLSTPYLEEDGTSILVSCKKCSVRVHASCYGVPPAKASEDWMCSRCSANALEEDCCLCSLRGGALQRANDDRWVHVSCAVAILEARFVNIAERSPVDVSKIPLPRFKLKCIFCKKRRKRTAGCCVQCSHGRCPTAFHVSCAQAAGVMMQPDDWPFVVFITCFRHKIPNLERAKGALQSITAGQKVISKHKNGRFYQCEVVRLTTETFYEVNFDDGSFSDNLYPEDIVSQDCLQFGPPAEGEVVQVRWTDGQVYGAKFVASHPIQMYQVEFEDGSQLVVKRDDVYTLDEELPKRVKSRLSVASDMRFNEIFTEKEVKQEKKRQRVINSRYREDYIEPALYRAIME

Potency, inactive:
CCOC(=O)c1c(NC(=O)CSc2nccc(=O)[nH]2)sc(C)c1C
COc1ccccc1CNC(=O)CCn1c(=O)c2ccccc2n(CC(=O)Nc2ccc(Br)cc2F)c1=O
O=S(=O)(Nc1cccc2cccnc12)c1cccc2cccnc12
O=C(N[C@@H](Cc1ccccc1)C(=O)OCc1ccccc1)c1nc[nH]c1C(=O)NC1CCNCC1
CCOC(=O)C1CCN(C(=O)Nc2ccc(Cl)cc2)CC1
CCOC(=O)C1C(=O)NCC1c1ccccc1 (stereo not drawn)
CCOC(=O)c1c(S(=O)(=O)N2CCCC(C(=O)NCc3ccc(F)cc3)C2)c(C)n(CC)c1C (stereo not drawn)
CCOC(=O)c1ccc(CSc2nnc3cc(C)c4ccccc4n23)cc1
Cc1ccc(Cn2ncc3c4sc(C)cc4n(C)c3c2=O)c(C)c1
COc1ccc(CCOC2OC(CO)C(OC(=O)/C=C/c3ccc(O)c(OC)c3)C(O[C@H]3O[C@@H](C)[C@H](O)[C@@H](O)[C@H]3O)C2O)cc1O (stereo partly drawn)
CCC(=O)N1CCc2cc(Br)cc(S(=O)(=O)NCc3ccc(Cl)cc3)c21
COc1ccc(Cn2c(C(=O)O)c(CNCCc3cccs3)c3ccc(OC)cc32)cc1
CCCn1c(C)cc(-c2csc(NC(=O)CCc3nc4ccccc4c(=O)[nH]3)n2)c1C
CCCCc1nn2c(=O)cc(COC(=O)c3ccccc3NC(=O)C(C)(C)C)nc2s1
Cc1cccc(C(=O)Nc2ccc(-c3nc4ncccc4o3)cc2C)c1
O=S(=O)(c1ccccc1)c1nc(-c2ccccc2)oc1NCCCN1CCOCC1
CCOC(=O)c1ccc(N2C(=O)c3[nH]nc(-c4ccccc4)c3C2c2ccc(C(C)C)cc2)cc1 (stereo not drawn)
CCN(CC)C(=O)CCC(=O)Nc1ccc(C(=O)OC)cc1
O=C(CSc1cn(CC(=O)N2CCOCC2)c2ccccc12)Nc1ccccc1
Cc1ccc2oc3c(c(=O)c2c1)C(c1ccc(O)cc1)N(Cc1ccc2c(c1)OCO2)C3=O (stereo not drawn)
COc1ccc(CNC(=O)c2cc3c(=O)[nH]c4ccc(C)cc4c3s2)c(OC)c1
Cc1ccc(C)c(Oc2c(C(F)(F)F)oc3c(CN4CCN(C)CC4)c(O)ccc3c2=O)c1
Cc1cc(C)cc(Nc2ncnc3onc(-c4ccc(F)cc4)c23)c1
CCN(CCCNC(=O)c1c(C)oc2ncn(CC(C)C)c(=O)c12)Cc1ccccc1
CCn1cc(NC(=O)Nc2ccc(OC)c(OC)c2)c(C(N)=O)n1
CCc1ccccc1NC(=O)c1ccc2nc(CCc3ccccc3)oc2c1

Potency, active:
O=c1[nH]c(CSc2ncc(-c3ccc(F)cc3)n2Cc2ccco2)nc2ccccc12 35.5 µM
Cc1ccc(S(=O)(=O)/N=S(\C)C(C)C)cc1 (stereo not drawn) 50.1 µM
COc1ccc(S(=O)(=O)/N=C2\C=C(NS(=O)(=O)c3ccccc3)C(=O)c3ccccc32)cc1 39.8 µM
COc1ccc(CC(=O)N/N=C(\C)c2ccccn2)cc1 89.1 µM
N#Cc1c(N2CCCCC2)nc(N)c2c(N)nc(SCC(=O)O)cc12 50.1 µM
Cc1ccccc1CSc1nnc(-c2ccccn2)n1N 31.6 µM
COc1ccc(NC(=S)NCC2CCN(c3ccc(OC)cc3)C2)cc1 (stereo not drawn) 35.5 µM
